Measurements published in PubChem BioAssay.
Several values for one entry are separate records, joined by “and”; a condition that tells them apart may be missing. Equal entries are not always repeated. Activity calls are given as the source filed them.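 Rule for the calls, unless noted: active = mean z-score across replicates of 1.96 or higher in either the MELAS or the Rieske mutant cell line; inactive = the rest.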

How the values were obtained:
[1] = hESC survival regulators, cell-based (AID 493140; call rule not given here;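 note: cells exposed to compounds for four days before counting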); details: human embryonic stem cell survival screen; stronger effect = higher value
[2] = liver-stage malaria parasite growth inhibition, primary screen, cell-based, HepG2, luciferase luminescence, HepG2 viability (AID 624349; in the data active = parasite load remaining mostly below about 12%, no sharp cut-off; inactive = mostly above about 10%;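 note: 100% = mean of DMSO negative control wells on the same plate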); details: P. berghei liver stage in HepG2, luciferase luminescence, concentration not given here; parasite load remaining: stronger effect = lower value; viability: measured here: HepG2 viability without parasites
[3] = stimulators of nuclear beta-catenin in C2C12, primary screen, imaging, WNT3A-conditioned medium, mouse C2C12, NPC library (AID 1117326; in the data active = nuclear beta-catenin stimulation mostly above about 4.2%, no sharp cut-off; inactive = mostly below about 10%); details: stronger effect = higher value
[4] = growth inhibition of GSK3B-pretreated HCT116 cells – cell-based, CellTiter-Glo, 0.2 to 20 µM (AID 1117336;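 active = compounds lowering colon cancer cell viability after pretreatment blocking the GSK3B kinase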); details: HCT116 viability after GSK3B inhibitor, at 20 µM, stronger effect = higher value
[5] = HCT116 colon cancer cell growth inhibition, primary screen, CellTiter-Glo luminescence, NPC library (AID 1117342;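 active = compounds that lower survival of HCT116 colon cancer cells in the luminescence readout, no numeric limit stated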); details: at 20 µM (top of the series)
[6] = CellTiter-Glo luminescent readout of SW480 viability loss, NPC library primary (AID 1117343;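 active = compounds that lower viability of the colon cancer cells in the luminescence readout, with no numeric limit stated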); details: CellTiter-Glo luminescence; at 20 µM (top of the series) unless noted
[7] = decreased DLD-1 cellular survival, CellTiter-Glo luminescent readout, NPC compound collection, primary HTS (AID 1117346;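 active = compounds that lower survival of DLD-1 colon cancer cells in the luminescence readout, no cutoff given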); details: DLD-1 viability, CellTiter-Glo luminescence; at 20 µM (top of the series)
[8] = sensitizers of A549 cells to miR-34 induction, primary screen, imaging, A549 dox-inducible miR-34, nuclei and caspase counts (AID 1347080;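 active = compounds whose cell count with miR-34 switched on is under 0.7 times the count with it off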); details: A549 miR-34 inducible, Hoechst nuclei count, 48 h
[9] = survival rescue of mitochondrial mutant cells in low glucose, primary screen, MELAS cybrids, Rieske KO mouse fibroblasts, CellTiter-Glo (AID 1508586);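 note: z relative to plate mean and SD of compound and empty wells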
[10] = polyglutamine-triggered caspase-3 activation inhibitors, cell-based (AID 1583); details: polyglutamine-induced caspase-3 activation, cell assay; stronger effect = higher value;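 tested at 10 µM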
[11] = stimulators of insulin release from INS-1E, primary screen, cell-based, 5 mM glucose, NPC library (AID 1117329;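 active = compound raises insulin release from rat beta cells at 5 mM glucose, no numeric limit stated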); details: rat INS-1E insulin secretion, at 10 µM, stronger effect = higher value
[12] = inhibition of endothelial tube formation, primary screen, imaging, VEGF stimulated, CD31 staining, tube area, NPC library (AID 1117340;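 active = compound that reduces growth-factor-driven endothelial tube area in a mixed cell culture, no cutoff stated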); details: VEGF-stimulated ADSC/ECFC co-culture, at 10 µM, stronger effect = higher value
[13] = glucagon-like peptide 1 release enhancers, primary assay, NCI-H716 cell line, NPC library (AID 1117341;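 active = compound raises GLP1 secretion from the human gut endocrine cells, with no numeric limit stated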); details: NCI-H716 cells, at 10 µM, stronger effect = higher value
[14] = target: 6-phosphogluconate dehydrogenase, decarboxylating (Homo sapiens) (UniProt P52209); experiment: 6PGD enzyme inhibitors, primary screen, biochemical, human, recombinant enzyme, NADPH absorbance (AID 1159550;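 active = at least 20% inhibition of 6-phosphogluconate dehydrogenase activity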); details: recombinant 6PGD, NADPH absorbance 341 nm; at 10 µM; stronger effect = higher value
[15] = modulation of C. elegans fzo-1 (AID 1259413; call rule not given here;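 note: fzo-1 mutant C. elegans worms in liquid wells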); details: C. elegans fzo-1 modulator screen, mean read-out; stronger effect = higher value
[16] = differential killing of epithelial or mesenchymal cells, primary screen, imaging, PC-3E GFP, TEM4-18 mCherry, co-culture (AID 1345086;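 active = compounds killing one labelled cell type while sparing the other, by normalised counts and ratio limits, not self-fluorescent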;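 for all read-outs here: cells exposed to compound for 72 h before imaging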;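 for red/green cell ratio (normalised): normalised mesenchymal count divided by normalised epithelial count so high means epithelial killing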); details: imaging cell counts, at 1 µM; for red/green cell ratio (normalised): actives lie on both sides, counts scaled to control wells, 1 = unselective
[17] = target: NAD(+) hydrolase SARM1 (Homo sapiens) (UniProt Q6SZW1); experiment: SARM1 TIR NADase inhibitors, cell lysate, NAD-Glo luminescence (AID 1508614;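 active = compound whose remaining NAD level is above about 45 nM, limit read from the data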;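 note: higher remaining NAD means stronger inhibition of SARM1 NADase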); details: SAM-TIR HEK293T lysate NADase, at 1 µM, stronger effect = higher value
[18] = target: Mitogen-activated protein kinase 7 (Homo sapiens) (UniProt Q13164); experiment: ERK5 transactivation activators in reporter cells, primary screen, cell-based, HTS (AID 1508626;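 active = luciferase signal above three times the same-plate solvent-only control wells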;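 note: luciferase driven by Gal4-ERK5 fusion binding five Gal4 sites before minimal TATA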); details: HeLa Gal4-ERK5 transactivation, 18 h, at 5 µM, stronger effect = higher value
[19] = viability rescue of complex I mutant cybrids, primary screen, cell-based, galactose medium, ATP luminescence (AID 1645843;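 active = z-score of at least 1.8 in each of two replicates, scored against plate mean and spread of sample wells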;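 note: positive z means more ATP and so rescue of galactose-driven cybrid death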); details: complex I mutant cybrid cells, 72 h, stronger effect = higher value
[20] = stronger effect = lower value, cell number ratio, induced over uninduced
[21] = measured here: relative caspase fold change +Dox/-Dox
[22] = measured here: total cells with miR-34 induction, stronger effect = lower value
[23] = measured here: total cells without miR-34 induction
[24] = MELAS cybrid survival, CellTiter-Glo 48 h, stronger effect = higher value
[25] = Rieske KO mouse fibroblast survival, CellTiter-Glo 72 h
[26] = measured here: epithelial PC-3E GFP cell survival
[27] = measured here: mesenchymal TEM4-18 mCherry cell survival

Sequence of NAD(+) hydrolase SARM1 (Homo sapiens) (Q6SZW1 whole entry, looked up, the tested form may be a part): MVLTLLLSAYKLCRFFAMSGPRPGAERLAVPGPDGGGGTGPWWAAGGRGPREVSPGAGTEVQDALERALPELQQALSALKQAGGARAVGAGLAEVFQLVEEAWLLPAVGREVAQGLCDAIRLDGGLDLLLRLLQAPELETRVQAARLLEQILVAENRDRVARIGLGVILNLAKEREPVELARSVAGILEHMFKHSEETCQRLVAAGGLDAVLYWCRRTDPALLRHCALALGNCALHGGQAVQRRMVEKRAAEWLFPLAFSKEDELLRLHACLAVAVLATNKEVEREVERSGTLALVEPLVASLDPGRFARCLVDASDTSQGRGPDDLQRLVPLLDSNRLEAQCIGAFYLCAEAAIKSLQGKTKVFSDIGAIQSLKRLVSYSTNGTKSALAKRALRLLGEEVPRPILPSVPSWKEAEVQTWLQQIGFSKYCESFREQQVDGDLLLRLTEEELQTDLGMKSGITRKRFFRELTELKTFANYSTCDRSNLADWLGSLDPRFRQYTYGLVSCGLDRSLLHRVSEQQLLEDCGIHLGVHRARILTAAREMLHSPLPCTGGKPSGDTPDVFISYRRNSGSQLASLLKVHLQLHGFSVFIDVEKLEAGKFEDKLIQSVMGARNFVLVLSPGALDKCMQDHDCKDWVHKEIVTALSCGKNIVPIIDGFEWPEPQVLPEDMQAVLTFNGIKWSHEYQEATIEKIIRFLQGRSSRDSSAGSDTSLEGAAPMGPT
Sequence of 6-phosphogluconate dehydrogenase, decarboxylating (Homo sapiens) (P52209 whole entry, looked up): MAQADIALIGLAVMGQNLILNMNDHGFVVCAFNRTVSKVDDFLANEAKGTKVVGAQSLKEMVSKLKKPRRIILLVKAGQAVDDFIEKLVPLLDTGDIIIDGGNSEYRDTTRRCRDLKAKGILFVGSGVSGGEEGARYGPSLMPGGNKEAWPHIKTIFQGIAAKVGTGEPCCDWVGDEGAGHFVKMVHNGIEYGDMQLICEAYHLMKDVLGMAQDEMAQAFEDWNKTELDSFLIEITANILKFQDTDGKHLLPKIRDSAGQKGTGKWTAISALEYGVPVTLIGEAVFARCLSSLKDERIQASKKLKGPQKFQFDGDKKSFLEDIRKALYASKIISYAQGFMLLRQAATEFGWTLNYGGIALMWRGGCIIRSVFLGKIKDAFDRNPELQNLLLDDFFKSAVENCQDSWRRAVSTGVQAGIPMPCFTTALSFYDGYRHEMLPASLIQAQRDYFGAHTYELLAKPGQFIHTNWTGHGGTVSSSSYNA
Sequence of Mitogen-activated protein kinase 7 (Homo sapiens) (Q13164 whole entry, looked up, the tested form may be a part): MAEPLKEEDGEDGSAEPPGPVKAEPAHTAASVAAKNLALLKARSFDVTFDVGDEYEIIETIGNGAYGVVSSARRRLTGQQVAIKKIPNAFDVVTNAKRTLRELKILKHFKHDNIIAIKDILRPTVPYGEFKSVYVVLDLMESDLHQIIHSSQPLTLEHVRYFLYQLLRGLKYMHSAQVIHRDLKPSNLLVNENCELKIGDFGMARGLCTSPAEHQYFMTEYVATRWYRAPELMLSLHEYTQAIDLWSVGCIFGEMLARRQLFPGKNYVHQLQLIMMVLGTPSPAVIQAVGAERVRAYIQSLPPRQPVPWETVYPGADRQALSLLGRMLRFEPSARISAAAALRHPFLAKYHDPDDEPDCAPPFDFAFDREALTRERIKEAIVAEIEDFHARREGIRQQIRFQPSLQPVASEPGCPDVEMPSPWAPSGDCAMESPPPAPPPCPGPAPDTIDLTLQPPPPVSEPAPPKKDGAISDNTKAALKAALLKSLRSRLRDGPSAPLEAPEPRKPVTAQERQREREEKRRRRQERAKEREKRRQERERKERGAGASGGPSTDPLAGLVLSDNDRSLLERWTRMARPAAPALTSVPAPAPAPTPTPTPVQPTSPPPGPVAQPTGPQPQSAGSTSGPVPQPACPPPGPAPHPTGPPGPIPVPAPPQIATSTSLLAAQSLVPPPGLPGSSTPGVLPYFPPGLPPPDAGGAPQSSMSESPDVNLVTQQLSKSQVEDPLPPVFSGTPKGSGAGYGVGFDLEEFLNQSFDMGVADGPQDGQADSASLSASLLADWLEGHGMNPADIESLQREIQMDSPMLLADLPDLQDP

With `COc1ccc2c(c1)C(=O)N(CCc1ccc(S(=O)(=O)NC(=O)NC3CCCCC3)cc1)C(=O)C2(C)C` the survival [1] was 22.9 (inactive), the parasite load remaining [2] was 128% (inactive) and the viability [2] was 79.4%. For the same compound, the nuclear beta-catenin stimulation ([3]; at 10 µM) was 0.7% (inactive), the nuclear beta-catenin stimulation ([3]; stimulation, at 2 µM) was 10.6% and the viability decrease [4] was 87.4% (active). The inhibition of viability [5] was 68% (active), the viability decrease (inhibition) [6] was 87.1% (active) and the viability decrease (inhibition) [7] was 94% (active). The fold change [8, 20] was 0.971 (inactive) and 0.893 (inactive), the fold change [8, 21] was 0.765 and 0.69 and the cell count [8, 22] was 9100 and 8180. The cell count [8, 23] was 9360 and 9160, the z-score [9, 24] was -0.157 (inactive) and 0.277 (inactive) and the z-score [9, 25] was -0.221 and -0.0621.
In the case of `COc1cc(Cc2cnc(N)nc2N)cc(OC)c1OC`, the inhibition [10] is reported as -19.7%, the survival [1] is reported as 17.1 (inactive) and the insulin secretion stimulation [11] is reported as -1.7% (inactive). The viability decrease [4] was -3% (inactive), the tube area decrease [12] was 2% (inactive) and the GLP1 secretion stimulation [13] was 4.6% (inactive). The inhibition of viability [5] was 28.8% (inactive), the viability decrease (inhibition) [6] was 39.7% (inactive) and the viability decrease (inhibition) [7] was 9.15% (inactive). The inhibition [14] was -0.293% (inactive), the mean signal [15] was 243 (inactive) and the red/green cell ratio (normalised) [16] was 1.12 (inactive). For the same compound, the normalised cell number [16, 26] was 0.91, the normalised cell number [16, 27] was 1.02 and the z-score [9, 24] was -0.0749 (inactive) and 0.787 (inactive) and 0.308 (inactive). The z-score [9, 25] was -0.219 and -0.384 and -0.669, the remaining NAD [17] was 10 nM (inactive) and the luciferase signal [18] was 48 AU (inactive). For the same compound, the z-score [19] was 0.49 (inactive) and 0.045 (inactive) and 0.71 (inactive).
For `CO[C@]1(NC(=O)CSC(F)F)C(=O)N2C(C(=O)O)=C(CSc3nnnn3CCO)CO[C@H]21`, the insulin secretion stimulation [11] was 0.75% (inactive), the viability decrease [4] was 11.4% (inactive) and the tube area decrease [12] was 7.5% (inactive). For the same compound, the GLP1 secretion stimulation [13] was 4% (inactive), the inhibition of viability [5] was -0.4% (inactive) and the viability decrease (inhibition) [6] was -2.1% (inactive). For the same compound, the viability decrease (inhibition) [7] was -3.6% (inactive).
With `CCN(CC)CC(=O)Nc1c(C)cc(C)cc1C` the insulin secretion stimulation [11] was -0.3% (inactive), the viability decrease [4] was -7.6% (inactive) and the tube area decrease [12] was 7.2% (inactive). The GLP1 secretion stimulation [13] was -3.6% (inactive), the inhibition of viability [5] was 4.6% (inactive) and the viability decrease (inhibition) [6] was 6% (inactive). The viability decrease (inhibition) [7] was -2% (active).
For `N=c1nc(N2CCCCC2)cc(N)n1O`, the inhibition [10] was 20.6%, the survival [1] was 23.2 (inactive) and the nuclear beta-catenin stimulation ([3]; at 10 µM) was 0.1% (inactive). The nuclear beta-catenin stimulation ([3]; stimulation, at 2 µM) was 8.6%, the viability decrease [4] was 3.1% (inactive) and the inhibition of viability [5] was 10.8% (inactive). For the same compound, the viability decrease (inhibition) [6] was -3.9% (inactive), the viability decrease (inhibition) [7] was 7.1% (inactive) and the inhibition [14] was 0.805% (inactive). For the same compound, the mean signal [15] was 252 (inactive), the red/green cell ratio (normalised) [16] was 1.27 (inactive) and the normalised cell number [16, 26] was 1.08. For the same compound, the normalised cell number [16, 27] was 1.37, the z-score [9, 24] was -0.417 (inactive) and -0.443 (inactive) and the z-score [9, 25] was 0.0783 and -0.248. For the same compound, the remaining NAD [17] was 10 nM (inactive) and the luciferase signal [18] was 44 AU (inactive).
With `CC(C(=O)O)c1cccc(C(=O)c2ccccc2)c1` (stereo not given) the inhibition [10] was -50.9%, the survival [1] was 15.6 (inactive) and the insulin secretion stimulation [11] was 1.7% (inactive). For the same compound, the viability decrease [4] was 9.9% (inactive), the tube area decrease [12] was -21.2% (inactive) and the GLP1 secretion stimulation [13] was 1.2% (inactive). For the same compound, the inhibition of viability [5] was 1.73% (inactive), the viability decrease (inhibition) [6] was 1.9% (inactive) and the viability decrease (inhibition) [7] was -13.8% (inactive). For the same compound, the inhibition [14] was -9.9% (inactive), the mean signal [15] was 232 (inactive) and the red/green cell ratio (normalised) [16] was 1.06 (inactive). The normalised cell number [16, 26] was 1.07, the normalised cell number [16, 27] was 1.13 and the z-score [9, 24] was -0.241 (inactive) and 0.309 (inactive) and -0.387 (inactive). The z-score [9, 25] was 0.963 and -0.169 and -0.868, the remaining NAD [17] was 10 nM (inactive) and the luciferase signal [18] was 60 AU (inactive). The z-score [19] was 0.45 (inactive) and 0.27 (inactive) and 0.89 (inactive).
In the case of `CC(C)OC(=O)C(C)(C)Oc1ccc(C(=O)c2ccc(Cl)cc2)cc1`, the inhibition [10] is reported as -9.13%, the survival [1] is reported as 16.9 (inactive) and the nuclear beta-catenin stimulation ([3]; at 10 µM) is reported as 1.9% (inactive). For the same compound, the nuclear beta-catenin stimulation ([3]; stimulation, at 2 µM) was 6.9%, the viability decrease [4] was 81.1% (active) and the inhibition of viability [5] was 81.4% (active). For the same compound, the viability decrease (inhibition) [6] was 75.1% (active), the viability decrease (inhibition) [7] was 57.5% (active) and the inhibition [14] was 13.2% (inactive). The mean signal [15] was 232 (inactive), the red/green cell ratio (normalised) [16] was 1.01 (inactive) and the normalised cell number [16, 26] was 1. The normalised cell number [16, 27] was 1, the z-score [9, 24] was 0.204 (inactive) and 1.22 (inactive) and 0.396 (inactive) and the z-score [9, 25] was 0.718 and 0.00922 and -0.202. The remaining NAD [17] was 10 nM (inactive), the luciferase signal [18] was 56 AU (inactive) and the z-score [19] was -1 (inactive) and -1.21 (inactive) and -1.85 (inactive).
With `CN1C(=O)CC[C@H]1c1cccnc1` the inhibition [10] was 25.7%, the survival [1] was 19.8 (inactive) and the nuclear beta-catenin stimulation ([3]; at 10 µM) was -1.4% (inactive). The nuclear beta-catenin stimulation ([3]; stimulation, at 2 µM) was 5.5%, the viability decrease [4] was 22.7% (inactive) and the inhibition of viability [5] was 12.8% (inactive). For the same compound, the viability decrease (inhibition) [6] was -3% (inactive), the viability decrease (inhibition) [7] was 14.2% (inactive) and the inhibition [14] was 7.9% (inactive). For the same compound, the mean signal [15] was 242 (inactive), the red/green cell ratio (normalised) [16] was 1.08 (inactive) and the normalised cell number [16, 26] was 1.13. For the same compound, the normalised cell number [16, 27] was 1.23, the fold change [8, 20] was 1 (inactive) and 0.929 (inactive) and 0.864 (inactive) and the fold change [8, 21] was 1.81 and 1.06 and 0.497. For the same compound, the cell count [8, 22] was 10100 and 7880 and 10300, the cell count [8, 23] was 10100 and 8480 and 11900 and the remaining NAD [17] was 22 nM (inactive). The luciferase signal [18] was 64 AU (inactive) and the z-score [19] was 0.48 (inactive).
For `CN(C)C(=O)C(CCN1CCC(O)(c2ccc(Cl)cc2)CC1)(c1ccccc1)c1ccccc1`, the inhibition [10] was 18.5%, the survival [1] was 9 (inactive) and the insulin secretion stimulation [11] was 1.9% (inactive). The viability decrease [4] was 64.9% (active), the tube area decrease [12] was 11.7% (inactive) and the GLP1 secretion stimulation [13] was 2.9% (inactive). The inhibition of viability [5] was 90.6% (active), the viability decrease (inhibition) [6] was 99.6% (active) and the viability decrease (inhibition) [7] was 88.2% (active). For the same compound, the inhibition [14] was 1.17% (inactive), the mean signal [15] was 201 (inactive) and the red/green cell ratio (normalised) [16] was 1.02 (inactive). The normalised cell number [16, 26] was 1.3, the normalised cell number [16, 27] was 1.33 and the z-score [9, 24] was -0.364 (inactive) and -0.238 (inactive) and 0.591 (inactive). The z-score [9, 25] was -1.34 and 0.463 and -0.456, the remaining NAD [17] was 10 nM (inactive) and the luciferase signal [18] was 40 AU (inactive).
